Assay outcomes: PubChem, National Center for Advancing Translational Sciences (NCATS)
Pf growth 96h = inhibits malaria parasite growth, 96 h; P. falciparum luciferase reporter growth, 96 h; actives 6.9% (n = 320,000); Potency, µM (highest dose often 28.7 µM), inactives show top-dose activity change, negative = inhibition, hits mostly inhibitors; AID 504834
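P. falciparum expressing integrated firefly luciferase, in erythrocytes at 2% hematocrit, 0.05% parasitemia, incubated with compounds 96 h at 37 C, 5% CO2. Growth inhibition read as loss of luminescence; two-generation exposure targets delayed-death apicoplast inhibitors.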
VACV mCherry inh = inhibitors of vaccinia virus infection (mCherry reporter signal); Vaccinia virus mCherry reporter infection, fluorescence; Potency, µM (doses to about 36.5 µM), without a hit: top-dose activity change, negative = inhibition, most hits filed as inhibitors; actives 0.63% (n = 310,000); AID 720579; calls by dose curve; tested in A549 cells; further: nearly all actives have a fitted effect of over 35% in size
VACV Venus inh = vaccinia inhibition (Venus reporter). Vaccinia virus Venus reporter expression, fluorescence. Potency, µM (series often up to 36.5 µM), inactives show at the top dose activity change, negative = inhibition, actives largely listed as inhibitors. actives 0.46% (n = 330,000). AID 720580; calls by dose curve; tested in A549 cells; further: nearly all actives have a fitted effect of over 30% in size
AMA1 RON2 block = disrupts binding of P. falciparum AMA1 to RON2; Potency, µM (series often up to 58.2 µM), without a hit: at the top dose activity change, negative = inhibition, hits mostly inhibitors; AlphaScreen AMA1-biotinylated RON2 peptide binding; actives 0.2% (n = 360,000);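 further: 0% = vehicle wells and -100% = peptide control; nearly all actives have a fitted effect of over 45% in size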
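AMA1 (3D7) with his tag at 25 nM final met compounds first, then biotinylated RON2 peptide at 25 nM; detection used donor plus acceptor beads, 10 µg/mL apiece, read by AlphaScreen after 30 min at room temperature.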
Pf growth 48h = P. falciparum growth inhibition at 48 hours (one generation). AID 504832. P. falciparum luciferase growth in erythrocytes, 48 h. Potency, µM (titrated, usually from 28.7 µM), for the others: at the highest dose activity change, negative = inhibition, actives largely listed as inhibitors. actives 5.9% (n = 310,000)
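A one-generation exposure of luciferase-tagged malaria parasites in RPMI 1640/Albumax erythrocyte culture, 37 C and 5% CO2. Inhibition is inferred from decreased luminescence after adding detection reagent.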
* marks the source's active call; other numbers are inactive results. A selection: hits, their analogues and other compounds. The true share with any hit is near 8.7%. Unless noted, the call rests on the fitted dose curve; in most records, active means well fitted curve in the direction sought with a large enough effect; inconclusive means small, poorly fitted or top-dose-only effect, or another doubt; inactive means no such curve, though single readings can be large; an effect the other way counts as inactive or inconclusive. Unless noted, on the % scale 0 is the no-effect control and ±100 the full control effect; potency means the concentration at half of the fitted maximal effect.

`OCC1OC(n2ccc3c2ncn2ncnc32)C(O)C1O` (stereo unspecified) gave VACV mCherry inh inconclusive, VACV Venus inh inconclusive and AMA1 RON2 block 0%.
`Cc1cnc(-n2ncc(C(=O)NCCN3CCOCC3)c2C2CC2)nc1-c1cccs1` gave VACV mCherry inh -2% and VACV Venus inh -17%.
Screening CCOc1cc(/C=C2\C(=N)N3N=C(CC)SC3=NC2=O)ccc1OCCOc1ccc(NC(C)=O)cc1 returned Pf growth 96h 2.6µM*, AMA1 RON2 block 20% and Pf growth 48h inconclusive.
`COc1ccccc1CNC(=O)Cn1c(=O)oc2cc(S(=O)(=O)NCc3ccccc3)ccc21` gave VACV mCherry inh -17% and VACV Venus inh -12%.
For CCOC(CNC(=O)Cn1nc(Cc2ccncc2)c2ccccc2c1=O)OCC the results were Pf growth 96h -6%, VACV mCherry inh -1%, VACV Venus inh -8%, AMA1 RON2 block -9% and Pf growth 48h 13%.
`Cc1ccc(NC(=O)CSc2nccn2Cc2ccc3c(c2)OCO3)c(C)c1` gave VACV mCherry inh -6% and VACV Venus inh -15%.
`O=C(C[N+]1(CC#Cc2ccccc2)CCOCC1)c1ccc(Cl)cc1` gave Pf growth 96h 40%, VACV mCherry inh -3%, VACV Venus inh -4%, AMA1 RON2 block 4% and Pf growth 48h inconclusive.
For CC1(C)Cc2ccccc2C(/C(C#N)=N/O)=N1 the results were Pf growth 96h inconclusive, VACV mCherry inh -4%, VACV Venus inh 9%, AMA1 RON2 block -6% and Pf growth 48h -11%.
CCc1ccc(NC(=O)CSc2nc3c(c(=O)n(C)c(=O)n3C)n2C)cc1 was read as Pf growth 96h 10µM*, VACV mCherry inh -6%, VACV Venus inh -8%, AMA1 RON2 block -3% and Pf growth 48h -3%.
`O=C(CN1CCN(C(C(=O)Nc2ccc(Cl)cc2C(F)(F)F)c2ccccc2)CC1)NC1CC1` (stereo unspecified) gave Pf growth 96h 4.1µM*, AMA1 RON2 block 2% and Pf growth 48h 3.3µM*.
`CCOC(=O)c1c(NC(=O)CSc2nnc(-c3c[nH]c4ccccc34)n2CC)sc2c1CCCC2` gave Pf growth 96h 12µM*, VACV mCherry inh -12%, VACV Venus inh inconclusive, AMA1 RON2 block -3% and Pf growth 48h inconclusive.
C=CCNC(=O)CSc1nnc(-c2cccc(S(=O)(=O)N3CCOCC3)c2)o1 was read as VACV mCherry inh -24%, VACV Venus inh inconclusive and AMA1 RON2 block 11%.
CC(C)(C)C(=O)NCC12C=CC(O1)C1C(=O)N(c3ccccc3)C(=O)C12 (stereo unspecified) was read as Pf growth 96h 2.1µM*, VACV mCherry inh -2%, VACV Venus inh -3%, AMA1 RON2 block -2% and Pf growth 48h 27%.
`COc1ccccc1N1CCN(c2nc3ccc(C)cc3nc2-n2nc(C)cc2C)CC1` gave VACV mCherry inh -20% and VACV Venus inh -16%.
Screening COc1ccc(OC)c(CNC(=O)C2CCN(S(=O)(=O)N3CCC(C)CC3)CC2)c1 returned Pf growth 96h 12µM*, AMA1 RON2 block -2% and Pf growth 48h 1%.
`O=C(c1cnn2c(C(F)(F)F)cc(-c3cccs3)nc12)N1CCN(C(c2ccccc2)c2ccccc2)CC1` gave Pf growth 96h inconclusive, VACV Venus inh -8%, AMA1 RON2 block 15% and Pf growth 48h 0.93µM*.
`COC(=O)c1cc(OC)c(OC)cc1NC(=O)c1csc(C)c1` gave Pf growth 96h inconclusive, VACV mCherry inh -14%, VACV Venus inh -11%, AMA1 RON2 block 0% and Pf growth 48h 10µM*.
For Cc1cccc(NC(=O)C2C3CCCCC32)c1 (stereo unspecified) the results were Pf growth 96h 0.19µM*, AMA1 RON2 block 8% and Pf growth 48h -5%.
For COc1cc(C(CCN2CCCC(C)C2)c2c(OC)cc(OC)c3c(-c4ccccc4)cc(=O)oc23)cc(OC)c1OC (stereo unspecified) the results were Pf growth 96h 2.9µM*, VACV mCherry inh -15%, VACV Venus inh inconclusive, AMA1 RON2 block -17% and Pf growth 48h 7.4µM*.
